Here are results for 27 compounds from PubChem BioAssay (NCI).

Common to all, as to test: NCI-60 one-dose screen, 48 h (100 = growth as untreated, 0 = no growth, -100 = all killed)
Common to all, as to details: 10 µM unless noted

For assay [1], the system named is SR leukemia.
The test system of assay [2] is RPMI-8226 leukemia.
Assay [3] has as its system OVCAR-8 ovarian.
Assay [4] relates to OVCAR-5 ovarian.
In assay [5] the test system is OVCAR-4 ovarian.
Assay [6] concerns SK-OV-3 ovarian.
For assay [7], the system named is IGROV1 ovarian.
Assay [8] relates to OVCAR-3 ovarian.
Assay [9] concerns HS 578T breast.
Assay [10] concerns NCI/ADR-RES ovarian.

The panel holds about 83,000 compounds, 20% with a hit somewhere; the sample as a whole holds those more often.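 For each line, cells grew in 96-well plates with the test compound present at a single concentration for 48 hours.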 Unmarked numbers belong to inactive results. Calls of active or inactive are those of the source. The calls were made as follows: active = growth percent below 10; inactive = the rest.

Regarding `CCN(CC)CCSc1c2ccc(Cl)cc2nc2ccc(OC)cc12`, the growth was 12.1% in assay [1]; 72.7% in assay [2]; 88.5% in assay [3]; 103% in [4]; 81% in assay [5]; 86.5% in [6]. Moreover, the growth in [7] is 98.1%; in assay [8], 24.5%; in [9], 108%; in assay [10] it was 105%.
On to `O=C(CC(O)c1ccncc1)c1ccccc1` (stereo not given), for which the growth was 82.1% in assay [1]; 97.9% in [2]; -36.8% (active) in assay [3]; 104% in assay [4]; -29.2% (active) in [5]; 41.9% in assay [6]. Moreover, the growth in [7] was 18%; in assay [8], -60.5% (active); in assay [9] it was -21.8% (active); in [10] it was 65.2%.
Take `CCSc1nnc(Nc2ccc(C(C)C)cc2)s1`: the growth was 69.4% in assay [1]; 72.2% in assay [2]; 109% in assay [3]; 87.1% in assay [4]; 84% in [5]; 104% in assay [6]. Further, the growth in assay [7] was -7.13% (active); in assay [8] it was 106%; in assay [9], 132%; in assay [10], 87.6%.
Regarding `Cc1ccc(Oc2nc3ccccc3cc2-c2nnc(Cn3c(COc4ccccc4)nc4ccccc43)o2)cc1`, the growth is -7.62% (active) in assay [1]; -4.32% (active) in [2]; 25.5% in [3]; 87.7% in assay [4]; 53.9% in assay [5]; 77.3% in assay [6]. The growth in assay [7] is 37.8%; in assay [8], 35.7%; in assay [9] it was 72.4%; in assay [10] it was 34.6%.
Regarding `CCNc1nc(N2CC(=O)Nc3cc(OC)ccc32)c2ccccc2n1`, the growth was 24.3% in [1]; 27.3% in assay [2]; 18.1% in assay [3]; 20% in [4]; 20.4% in [5]; 27.4% in assay [6]. For the same compound, the growth in [7] was 14.3%; in assay [8] it was -16.8% (active); in [9], 7.61% (active); in assay [10] it was 0.157% (active).
Turning to `COc1cc(OC)cc(-c2n[nH]nc2-c2ccc3c(c2)OCO3)c1`, the growth was 14.4% in [1]; 26.2% in assay [2]; 28.6% in assay [3]; 4.97% (active) in assay [4]; 52.5% in assay [5]; 16.3% in assay [6]. Moreover, the growth in assay [7] is 39.5%; in [8], 10%; in [9] it was 12.1%; in assay [10], 3.37% (active).
For `COc1cc(-c2nc(-c3nc4ccccc4[nH]3)cc3c2[nH]c2ccccc23)cc(OC)c1OC`, the growth in [1] was 45.2%; in assay [2], -4.95% (active); in assay [3] it was 13.2%; in assay [4], 88.8%; in assay [5] it was 59.5%; in assay [6] it was 104%. Also, the growth in assay [7] was 18.9%; in assay [8], 31.7%; in assay [9], 55.8%; in [10], 32.2%.
Take `O=C1CCCCN1CCCCC#Cc1ccccc1C#Cc1ccccn1`: the growth in assay [1] is 98.6%; in assay [2] it was 107%; in [3], 113%; in assay [4], 95.2%; in assay [5], 95.2%; in [6], 118%. Also, the growth in [7] is -11.3% (active); in [8], 104%; in [9] it was 118%; in assay [10], 92.2%.
As to `CC(C)N(Cc1ccc(CN(C(=O)CCl)C(C)C)cc1)C(=O)CCl`, the growth in assay [1] is 8.59% (active); in assay [2] it was 1.57% (active); in assay [3], -12.9% (active); in assay [4] it was 4.12% (active); in [5], 26.4%; in assay [6], 49.7%. Moreover, the growth in assay [7] is -49.3% (active); in [8] it was -76.1% (active); in assay [9] it was 59.3%; in assay [10] it was 4.6% (active).
Regarding `Cc1sc2nc(CSc3nnc(-c4ccco4)o3)[nH]c(=O)c2c1C`, the growth in assay [1] was 56.6%; in [2], 67.3%; in [3] it was 104%; in assay [4] it was 114%; in assay [5], 105%; in assay [6], 132%. Moreover, the growth in assay [7] is 109%; in assay [8], 108%; in assay [9] it was 115%; in assay [10], 112%.
For the compound `COc1ccc(C2CC(c3cccs3)=NN2c2ccc(S(=O)(=O)NC(=O)NCc3cccc(OC)c3)cc2)cc1` (stereo not given), the growth was 75.8% in assay [1]; 95.3% in assay [2]; 107% in assay [3]; 113% in assay [4]; 103% in [5]; 82.6% in assay [6]. Besides, the growth was 108% in assay [7], 106% in assay [8], 97.5% in assay [9] and 103% in assay [10].
In the case of `Cn1c(C(N)=O)cc2c1-c1nc(NC3CCCCC3)ncc1CCC2`, the growth was 92.5% in assay [1]; 93.5% in assay [2]; 88.1% in [3]; 64.6% in assay [4]; 93.4% in [5]; 91.3% in [6]. In addition, the growth in [7] is 113%; in assay [8], 97.1%; in assay [9], 58.5%; in assay [10], 91.5%.
Consider `CCCCNc1nnc(-c2cc(-c3cc4ccccc4o3)nn2-c2ccccc2)o1`, for which the growth is 76.5% in assay [1]; 77.9% in assay [2]; 88% in assay [3]; 105% in [4]; 86.7% in [5]; 99.4% in [6]. Moreover, the growth in [7] is 63.9%; in assay [8], 66%; in assay [9], 93.1%; in [10], 87.5%.
As to `O=C(O)C(Cc1ccccc1)N1C(=O)/C(=C/C(Cl)=C/c2ccc([N+](=O)[O-])cc2)SC1=S` (stereo not given), the growth in assay [1] is 5.32% (active); in assay [2] it was -6.22% (active); in assay [3], 12.1%; in [4] it was 137%; in [5], 7.24% (active); in assay [6], 83.4%. Moreover, the growth was 36.3% in [7], 10.7% in [8], 44.6% in [9] and 68.7% in assay [10].
`COc1ccc(C2=NN(c3ccc(S(N)(=O)=O)cc3)C(c3cn(-c4ccccc4)nc3-c3ccc(Cl)cc3)C2)cc1` (stereo not given): the growth was 77.9% in assay [1]; 78% in assay [2]; 91.1% in [3]; 114% in [4]; 107% in assay [5]; 97.7% in assay [6]. The growth in [7] is 105%; in assay [8], 92.4%; in assay [9], 109%; in [10] it was 90.1%.
On to `C=CCN=C1NC(=O)/C(=C/c2cc(C(C)(C)C)c(O)c(C(C)(C)C)c2)S1`, for which the growth is 32.9% in [1]; 92.1% in [2]; 95.8% in [3]; 92.1% in [4]; 70.3% in assay [5]; 74.8% in assay [6]. Also, the growth in [7] was 85.7%; in assay [8], 46.9%; in assay [9], 76.9%; in [10], 70%.
On to `OCc1c(-c2ccccc2)nc2sccn12`, for which the growth was 103% in assay [1]; 111% in assay [2]; 67.5% in assay [3]; 109% in assay [4]; 103% in assay [5]; 110% in assay [6]. Also, the growth was 88.2% in assay [7], 116% in [8], 77.7% in [9] and 105% in [10].
Regarding `O=[N+]([O-])c1cc(S(=O)(=O)OCC2CO2)ccc1Cl` (stereo not given), the growth in [1] was 1.01% (active); in [2] it was 63.6%; in assay [3], 87.5%; in assay [4], 111%; in assay [5] it was 106%; in [6], 104%. For the same compound, the growth was 52.6% in [7], 108% in [8], 101% in assay [9] and 108% in assay [10].
On to `COc1cc2c(cc1OCCCCn1c(-c3cc(=O)c4ccccc4o3)nc3ccccc31)N=C[C@@H]1CCCN1C2=O`, for which the growth in assay [1] was 39.8%; in assay [2], 67.7%; in assay [3], 106%; in [4], 111%; in assay [5] it was 108%; in [6] it was 109%. For the same compound, the growth in assay [7] is -16.3% (active); in assay [8], 111%; in [9] it was 116%; in assay [10] it was 110%.
Regarding `O=C(Cc1c(F)cccc1Cl)Nc1ccc(S(=O)(=O)Nc2ncccn2)cc1`, the growth is 52% in assay [1]; 70.4% in assay [2]; 113% in assay [3]; 103% in assay [4]; 101% in assay [5]; 102% in assay [6]. Moreover, the growth was -23.2% (active) in [7], 109% in assay [8], 111% in assay [9] and 108% in assay [10].
With `O=S(=O)(NCCCNc1cc(-c2cn(-c3ccccc3)nc2-c2cccc(O)c2)ccn1)c1ccc(Br)cc1`, the growth in assay [1] is -12.4% (active); in [2], 3.52% (active); in assay [3], 19.1%; in assay [4] it was 23.4%; in [5] it was 37.4%; in assay [6] it was 20.7%. For the same compound, the growth in assay [7] was 22.4%; in assay [8], 22%; in [9], -3.87% (active); in [10], 16.2%.
`Nc1nc(-c2ccccc2)cs1`: the growth in assay [1] was 94.5%; in [2] it was 109%; in [3], 100%; in [4] it was 98.7%; in assay [5], 102%; in assay [6], 99.4%. For the same compound, the growth in assay [7] is 113%; in assay [8], 102%; in [9] it was 104%; in assay [10], 110%.
As to `CC/C=C\C[C@H]1C/C=C2/C(=O)C(Cl)=C[C@@H]2C/C=C\CCCC(=O)O1`, the growth in [1] was -2.48% (active); in assay [2], -14.1% (active); in assay [3], 3.57% (active); in [4], -25% (active); in assay [5], -37.8% (active); in assay [6], -6.42% (active). Further, the growth in assay [7] is -41.7% (active); in assay [8], -96.1% (active); in assay [9], 17.6%; in assay [10] it was 6.27% (active).
Take `COc1ccc(OC)c(-c2ccc(-c3ccccc3N)c3[nH]c4ccccc4c23)c1`: the growth in [1] is 81.7%; in assay [2] it was 70.3%; in [3] it was 83.8%; in assay [4], 110%; in [5], 69.6%; in assay [6], 88.6%. The growth in [7] is 59.5%; in [8] it was 75.1%; in assay [9], 94.3%; in assay [10], 85.8%.
For the compound `O=C(/C=C/CN1CCOCC1)Nc1cc2c(Nc3cccc(Cl)c3F)ncnc2cc1OCCOC(F)F`, the growth was 97.1% in assay [1]; 84.5% in [2]; 67.6% in assay [3]; 49.5% in [4]; 82.4% in assay [5]; 9.17% (active) in assay [6]. For the same compound, the growth is 6.79% (active) in assay [7], 68.3% in [8], 64.9% in assay [9] and 60.9% in assay [10].
In the case of `C=C1C(=O)O[C@H]2[C@H]1CC/C(Cn1cc(-c3ccc(N)cc3)nn1)=C\CC[C@@]1(C)O[C@@H]21`, the growth in [1] is 7.69% (active); in assay [2], -8.22% (active); in [3], -5.97% (active); in assay [4], 38.4%; in [5], 13.6%; in assay [6], 83.8%. In addition, the growth was 18.4% in assay [7], -30.7% (active) in assay [8], 62.4% in [9] and 69.8% in assay [10].
`COC(=O)CC/C(C)=N\Nc1ccc([N+](=O)[O-])cc1`: the growth in [1] is 34.6%; in [2] it was 51.8%; in [3], 59.1%; in assay [4], 79.4%; in [5] it was 76.3%; in assay [6], 62.5%. For the same compound, the growth in assay [7] is 74.2%; in assay [8], 88.3%; in [9], 81.7%; in assay [10] it was 78%.
